Compounds with a hit are over-represented: about 5% of the library has one in this group of screens.
AHR activator: activates the human aryl hydrocarbon receptor | P35869 | AHR-responsive luciferase reporter cells, luminescence | activation, % at 5 µM | 2.5% of 320,000 active | AID 2796; in the data active means activation above about 47%;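 further: 0% = vehicle wells and 100% = reference agonist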
SENP7 block: SENP7 protease inhibition; AID 434973; 1.5% of 330,000 active; inhibition, % at 5 µM; recombinant SENP7, Z-RLRGG-aminoluciferin luminescence, 40 min; Q9BQF6;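 active means inhibition above about 50% at the single test dose, limit read from the data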;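 further: plate controls were DMSO with enzyme for no effect and no enzyme buffer wells for full effect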
SENP8 block-1: blocks the human protease SENP8 | Q96LD8 | purified SENP8, Z-RLRGG-aminoluciferin cleavage, luminescence | inhibition, % at 10 µM | 1.2% of 330,000 active; in the data active means inhibition above about 50%
SENP8 block-2: blocks human SENP8 cleavage of Nedd8 substrate | inhibition, % at 20 µM | 0.64% of 360,000 active | recombinant SENP8, Nedd8 substrate fluorescence; in the data active means inhibition mostly above about 40%, no sharp cut-off; inactive means mostly below about 27%
SENP6 inh: blocks the human protease SENP6 | Q9GZR1 | Recombinant SENP6 catalytic domain, aminoluciferin luminescence | inhibition, % at 10 µM | 1.8% of 330,000 active | AID 2599;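 active means inhibition above about 50% at the single tested dose, limit read from the data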;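 further: plate controls were DMSO wells with enzyme for no effect and DMSO wells lacking enzyme for full effect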
EBI2 antag: antagonists of human EBI2 receptor | P32249 | EBI2 beta-arrestin recruitment, luminescence, 7a,25-OHC stimulated | inhibition, % at 5 µM | 0.81% of 360,000 active; in the data active means inhibition above about 38%;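 further: enzyme fragment complementation signal reports receptor beta-arrestin coupling in cells; 0% = agonist plus DMSO wells and 100% = wells without agonist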
Target sequence (P32249 whole entry, looked up, the tested form may be a part): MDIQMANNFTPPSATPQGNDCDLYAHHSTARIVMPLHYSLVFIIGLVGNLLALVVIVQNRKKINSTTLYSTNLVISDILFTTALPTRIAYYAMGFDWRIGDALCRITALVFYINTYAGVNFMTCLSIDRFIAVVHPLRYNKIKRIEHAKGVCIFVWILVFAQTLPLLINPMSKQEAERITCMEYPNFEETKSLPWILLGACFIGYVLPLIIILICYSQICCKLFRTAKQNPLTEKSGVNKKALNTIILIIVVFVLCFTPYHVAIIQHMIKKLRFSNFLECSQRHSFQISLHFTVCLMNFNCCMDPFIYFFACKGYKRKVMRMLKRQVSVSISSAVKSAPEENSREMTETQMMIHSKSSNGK
SENP8 conf: confirmation of human SENP8 protease inhibitors; shares compounds with SENP7 block; Recombinant SENP8, Z-RLRGG-aminoluciferin luminescence, 60 min; inhibition, % at 12.5 µM; 40% of 6,200 active; AID 488912;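 active means mean inhibition across replicates above about 50%, limit read from the data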
SENP6 confirm: human SENP6 inhibition, confirmed; 58% of 6,200 active; inhibition, % at 12.5 µM; AID 488915; recombinant SENP6, Z-RLRGG-aminoluciferin luminescence; shares compounds with SENP7 block
SENP7 confirm: human SENP7 inhibition, confirmed. shares compounds with SENP7 block. recombinant SENP7, Z-RLRGG-aminoluciferin luminescence, 40 min. inhibition, % at 12.5 µM. 69% of 6,200 active. AID 488917
Casp3 select: selectivity test for SENP inhibitors: human caspase-3 inhibition. purified caspase-3, Z-DEVD-aminoluciferin luminescence, 60 min. 60% of 6,200 active. inhibition, % at 12.5 µM. shares compounds with SENP7 block;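 active means mean inhibition above about 50%, limit read from the data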;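 further: plate controls were enzyme with DMSO for no effect and wells without caspase-3 for full effect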
SENP luc ctr: luminescence interference (SENP counter-screen). shares compounds with SENP7 block. Pre-incubated SENP8/Z-RLRGG-aminoluciferin, luciferase luminescence interference. inhibition, % at 12.5 µM. 39% of 6,200 active. AID 488919;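 active means mean inhibition above about 50% when retested at one dose, limit read from the data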;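 further: plate controls were DMSO wells with completed reaction for no effect and substrate without enzyme for full effect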
Active calls of the source: *; nt = no result shown.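 How the source made its calls, unless noted: active means mean inhibition above about 50% in the one-dose retest (limit read from the data); inactive means the rest.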

SMILES | AHR activator | SENP7 block | SENP8 block-1 | SENP8 block-2 | SENP6 inh | EBI2 antag | SENP8 conf | SENP6 confirm | SENP7 confirm | Casp3 select | SENP luc ctr
N#Cc1c(/N=C/c2cccs2)sc2c1CCCCC2 | 0 | 97* | 92* | 28 | 76* | -1 | 91* | 94* | 96* | 87* | 48
O=C(Nc1ccc(Br)cc1)C1CCCN1S(=O)(=O)c1cccs1 (stereo unspecified) | 9 | -11 | -11 | 3 | -22 | 6 | nt | nt | nt | nt | nt
CCCOc1ccc(OCCSc2ncccn2)cc1 | 18 | 65* | 43 | 25 | 78* | 6 | 36 | 54* | 86* | 53* | 47
C=CCn1c(O)c(N=NC(=O)OCC)c2ccccc21 | 37 | 5 | 1 | 13 | -7 | -10 | nt | nt | nt | nt | nt
O=C(Cc1ccccc1)N1CCN(C(=O)c2ccc([N+](=O)[O-])cc2)CC1 | 2 | -1 | 0 | 1 | -5 | 10 | nt | nt | nt | nt | nt
COCCN(CCOC)c1nc(-c2ccccc2)nc2ccccc12 | nt | -12 | -10 | -38 | -11 | -19 | nt | nt | nt | nt | nt
COc1ccc(C(=O)O/N=C(\N)c2ccccc2)cc1 | 2 | 100* | 97* | 23 | 97* | 0 | 99* | 100* | 103* | 98* | 98*
CCCCc1ccc(NC(=O)Nc2cccnc2)cc1 | 35 | 58* | 51* | 12 | 74* | -4 | 63* | 67* | 84* | 39 | 41
Cc1ccc(NC(=O)c2cc(S(=O)(=O)N3CCOCC3)cn2C)cc1Cl | 8 | 5 | 5 | 2 | -2 | 10 | nt | nt | nt | nt | nt
CS(=O)(=O)c1ccccc1-c1nc(-c2ccc(C(F)(F)F)cc2)no1 | -7 | -1 | -9 | 16 | -6 | -2 | nt | nt | nt | nt | nt
O=c1cc(CN2CCN(Cc3ccccc3)CC2)c2cc(Cl)ccc2o1 | nt | nt | nt | 14 | nt | 7 | nt | nt | nt | nt | nt
Cc1occc1C(=O)Nc1ccccc1C#N | -6 | 15 | -3 | 4 | -13 | -6 | nt | nt | nt | nt | nt
Cn1c(/N=C/c2c[nH]c3ccccc23)nc2ccccc21 | 22 | 93* | 94* | 17 | 95* | 4 | 96* | 97* | 103* | 94* | 20
O=C(Nc1cccc(O)c1)c1noc2c1CCCCC2 | 0 | 95* | 92* | -7 | 96* | -5 | 96* | 96* | 102* | 96* | 93*
CCOc1ccc(C(=O)n2cnnc2N)cc1 | 2 | -14 | -14 | 9 | -5 | -4 | nt | nt | nt | nt | nt
COc1cccc(/C=N/Nc2ccc(C(=O)O)cc2)c1O | -10 | 99* | 98* | -29 | 99* | -7 | 99* | 100* | 102* | 98* | 97*
COc1cc(NC(=O)c2cc(-c3ccco3)on2)c(OC)cc1Cl | 41 | 4 | 1 | -289 | -15 | 2 | nt | nt | nt | nt | nt
COc1ccc2cc3cc(C(=O)NC4CC4)sc3nc2c1 | -4 | 85* | 71* | -401 | 90* | -1 | 6 | 81* | 99* | 93* | 13
Cc1ccc(-c2ccc(CCC(=O)O)o2)cc1 | 1 | 25 | 19 | -1 | 58* | -14 | 74* | 70* | 86* | 61* | 76*
O=C(Nc1ccc(Br)c(Cl)c1)c1ccco1 | 75* | 70* | 46 | 17 | 84* | 5 | 61* | 58* | 84* | 41 | 69*
CSc1ccccc1-c1nnc(-c2ccc(Cl)cc2Cl)o1 | -3 | 35 | -22 | -497 | -17 | -5 | nt | nt | nt | nt | nt
O=C(Nc1ccccc1)O/N=C/c1ccccc1Cl | 0 | 56* | 26 | 14 | 39 | 11 | 60* | 53* | 77* | 35 | 53*
Cc1ccc(NC(=O)c2cc3ccccc3o2)nc1 | 20 | 65* | 40 | -67 | 63* | 2 | 58* | 58* | 87* | 74* | 67*

Compound activity (PubChem)
